The structures appear in SMILES notation. Screen size: about 6,200 compounds; about 2,900 (47%) were called active. The set was probably picked from earlier hits. The list shows a part of the results. Unmarked numbers belong to inactive results. Cut-off read from the data, not from the text of the source: active = inhibition above about 50%; inactive = the rest.

The test is described as follows: Mycobacterium tuberculosis growth inhibition, primary screen (AID 1259343). Conditions: inhibition: at 10 µM, active compounds read high; outcome: 10 uM.
In the case of `Cc1ccn2cc(C(=O)Nc3nc4ccccc4s3)nc2c1`, the inhibition is 50.8% (active).
Turning to `O=C(Nc1ccc([N+](=O)[O-])cc1)c1ccc(Br)s1`, the inhibition is 91.6% (active).
With `CSc1ccc(-c2csc(N)n2)cc1`, the inhibition was 8.66%.
On to `Clc1ccc(Cn2ncc3c(N4CCN(c5cccc(Cl)c5)CC4)ncnc32)cc1`, for which the inhibition is 14.4%.
As to `NC(=O)C1CCN(C(=O)c2ccc(-c3cccc(Cl)c3Cl)o2)CC1`, the inhibition was 57.6% (active).
With `O=C(Nn1cnc2ccccc21)c1ccccc1SC1CCS(=O)(=O)C1` (configuration not stated), the inhibition is -8.68%.
Consider `CCc1nc2sc3c(NCC4CCCO4)ncnc3c2c2c1CCCC2` (configuration not stated), for which the inhibition is 57.2% (active).
As for `COc1ccc(-c2csc(NC3CCCC3)n2)c(OC)c1`, the inhibition was 16.6%.
For `c1ccc(-c2cn3c(n2)CCc2ccc4cccnc4c2-3)cc1`, the inhibition is 16.6%.
As for `CC(NC(=O)COc1ccc2cc(Br)ccc2c1)c1ccc(F)cc1` (configuration not stated), the inhibition is -32.3%.
The result for `Cc1ccc(NC(=O)NC(=O)CN(Cc2ccco2)C2CC2)cc1C` reads -3.72%; that for `CNC(=O)c1cccc(N2CCC(c3ccccc3OC)C2)n1` (configuration not stated), 20.6%; that for `COC(F)(C(=O)Nc1ccc(C)c(Br)c1)C(F)(F)F` (configuration not stated), 56.7% (active).
In the case of `O=C(O)c1cc2cc(Cl)ccc2[nH]1`, the inhibition was 56.1% (active).
For the compound `FC1(F)Oc2ccc(NCc3nc(-c4ccsc4)no3)cc2O1`, the inhibition was 48.7%.
For the compound `Fc1ccc(CNc2ncnc3c2cnn3-c2ccc(F)cc2)cc1`, the inhibition was -7.37%.
For `CC(=O)c1ccc(OCc2cc(C(=O)N(C)Cc3ccon3)no2)cc1`, the inhibition is 80.4% (active).
Regarding `Cc1ccc(OCc2cc(C(=O)NCCc3ccc(C(F)(F)F)cc3)no2)cn1`, the inhibition was 68.3% (active).
Next, `CC(C)(C)C1CCN(c2ncnc(Oc3ccc(F)cc3)c2N)CC1`: 25.6%.
With `O=C(c1cc(Br)cc(Br)c1)N1CCCCCC1`, the inhibition is -4.59%.
The result for `O=C(c1ccc2c(c1)OCO2)C1CCCN(Cc2c(F)cccc2Cl)C1` (configuration not stated) reads -16.5%; that for `CC(Oc1ccc(Cl)cc1)C(=O)NC(C)c1cccs1` (configuration not stated), 94.5% (active).
For the compound `COC(=O)C(C)Sc1nc2sc3c(c2c(=O)n1Cc1ccccc1)CCC3` (configuration not stated), the inhibition is 83.9% (active).
Regarding `c1ccc(C2=NN3C(C2)c2ccccc2OC32CCCC2)cc1` (configuration not stated), the inhibition is 32%.
On to `Cc1ccc(C(O)c2ncc(-c3cccc(F)c3)[nH]2)cc1` (configuration not stated), for which the inhibition was 11.8%.
For the compound `Cc1cc(C)cc(NC(=O)CCC(=O)c2ccc3ccccc3c2)c1`, the inhibition is 72.2% (active).
The result for `O=C(NS(=O)(=O)Cc1ccccc1)c1sccc1C1CC1` reads 10.6%.
The result for `CC(C)C1Oc2ccccc2C2CC(c3ccccc3)=NN21` (configuration not stated) reads 63.4% (active); that for `Cc1cc(C=C2Sc3ccccc3N2C)cc(C)[n+]1-c1ccccc1`, 41.1%.
In the case of `Cc1ccc(CN(C)C(=O)c2cc(C(C)C)[nH]n2)o1`, the inhibition is 69.9% (active).
Take `O=[N+]([O-])c1cnc(Nc2cccc(O)c2)c([N+](=O)[O-])c1`: the inhibition was 75.9% (active).
With `CCOc1ccc(OCCOCCOc2ccccc2)cc1`, the inhibition is 92.7% (active).
In the case of `O=C(c1scc2c1CCCC2)N1CCCC1`, the inhibition is 16.9%.
Take `O=C(NCC1CCCCO1)c1cc(COc2c(F)cccc2F)on1` (configuration not stated): the inhibition was 65.1% (active).
Consider `COc1ccc(F)c(-c2cc(C(=O)NC3CC3)ccn2)c1`, for which the inhibition is 82.8% (active).
Next, `NC(Cc1ccc(C(F)(F)F)cc1)c1csc(Nc2ncccn2)n1` (configuration not stated): 29.2%.
The result for `COc1ccc(C=C2N=C(c3cccc(F)c3)OC2=O)cc1` reads 3.76%; that for `Cc1c2c(nc3cc4c(cc13)OCO4)CCc1ccccc1-2`, 76.4% (active).
In the case of `CC(=NNc1nc2ccccc2s1)c1cc2ccccc2o1`, the inhibition is 3.87%.
Next, `CCN(C(=S)NC(=O)C1CC1)C1CCCCC1`: 20.5%.
On to `O=C(c1ccno1)N1CCC(Cc2ccc(F)cc2)CC1`, for which the inhibition is 56.4% (active).
Take `CN(C)N=Nc1nc[nH]c1C(N)=O`: the inhibition is 70% (active).
With `O=C(NCc1ccc(Oc2ccc(F)cc2)cc1)C1CC=CCC1` (configuration not stated), the inhibition is 88.9% (active).
Turning to `Cc1cnc(NC(=O)c2cccc(OC(F)F)c2)s1`, the inhibition is -11.7%.
In the case of `Cc1ncc(-c2ccc(NC(=O)C3CC3C)cc2)o1` (configuration not stated), the inhibition is 94.6% (active).
As to `Cc1nc(Cc2noc(CC3CC4CCC3C4)n2)no1` (configuration not stated), the inhibition is 66.8% (active).
With `CCc1ccc(NC(=O)COc2ccc(Br)cn2)cc1`, the inhibition is -1.65%.
The result for `CN(C)C(CNc1ccc(S(C)(=O)=O)cc1[N+](=O)[O-])c1ccco1` (configuration not stated) reads -2.26%; that for `CC(C)CNC(=O)c1c(O)nc2sccn2c1=O`, 55.9% (active).
With `O=S1(=O)CCN2N=C(SCc3ccc(Cl)cc3)SC2=N1`, the inhibition is 2.87%.
Regarding `Cn1cccc1C(=O)OCc1nc2scc(-c3ccccc3)c2c(=O)[nH]1`, the inhibition was 37.5%.
As for `COc1ccc(F)cc1Oc1ccc2c(C3CC3)noc2n1`, the inhibition was 30%.
On to `Cc1[nH]c2ccccc2c1N=Nc1cccc2ccccc12`, for which the inhibition was -9.25%.
Next, `O=C(Nc1cccc2cnccc12)OCC(F)(F)F`: 72.3% (active); `CNC(=O)NC(=O)COc1ccc(-c2ccccc2)cc1Cl`: 40.5%; `O=C1NC(=S)SC1=Cc1ccc(F)c(F)c1`: 88.5% (active).
Take `COc1cc(Oc2ccccc2)ccc1N`: the inhibition is 23.5%.
Next, `COc1ccc2c(c1)CC(C(=O)N(C)Cc1ccco1)CO2` (configuration not stated): -34.5%; `O=[N+]([O-])c1ccc(C=NNc2ccc(Cl)c(Cl)c2)o1`: 93.2% (active); `C1=C(CCNc2nncc(-c3ccccc3)n2)CCCC1`: 61.1% (active).
As to `CCN(CC)c1cc(-c2ccccc2)nc(SCc2cccc(C(=O)O)c2)n1`, the inhibition was 8.57%.
As for `COc1cc2c(cc1O)C(SC)=NC(C)(C)C2`, the inhibition was 55.5% (active).
`CC1=NOC(C(=O)Nc2ccccc2OCCCc2ccccc2)C1` (configuration not stated): the inhibition is 55.6% (active).
For the compound `O=C(Cc1cc(-c2cc3ccccc3o2)on1)NCCC1=CCCCC1`, the inhibition was 32.4%.
Consider `Cc1nn2c(NCCN3CCOCC3)cc(-c3ccccc3)nc2c1-c1ccccc1`, for which the inhibition is 48.5%.
Next, `N#CC1=C2Sc3ccccc3N2C(O)(C(F)(F)F)C(C(=O)C(F)(F)F)=C1` (configuration not stated): 71.5% (active); `Clc1ccc(C2=CC(c3ccc4c(c3)OCO4)n3nc(-c4ccccc4)nc3N2)cc1` (configuration not stated): -34.2%.

(Values after PubChem BioAssay AID1259343 (VanderVen Lab, College of Veterinary Medicine, Cornell …, 2017).)
